Source: PubChem BioAssay AID1220 (Sanford-Burnham Center for Chemical Genomics, 2008)
In all, about 190,000 compounds went through this assay and about 1,300 (0.68%) were called active. The entries come from a sample that favours actives as a whole. Unmarked numbers belong to inactive results. Rule as the data show it: active = inhibition above about 50%; inactive = the rest.

target: Mannose-6-phosphate isomerase (Homo sapiens) (UniProt P34949); experiment: human PMI inhibitors, high substrate, primary screen, biochemical, fluorescence intensity, high mannose 6-phosphate (AID 1220); conditions: recombinant PMI enzyme, coupled fluorescence intensity; at 20 µM; active compounds read high
Sequence (P34949 whole entry, looked up): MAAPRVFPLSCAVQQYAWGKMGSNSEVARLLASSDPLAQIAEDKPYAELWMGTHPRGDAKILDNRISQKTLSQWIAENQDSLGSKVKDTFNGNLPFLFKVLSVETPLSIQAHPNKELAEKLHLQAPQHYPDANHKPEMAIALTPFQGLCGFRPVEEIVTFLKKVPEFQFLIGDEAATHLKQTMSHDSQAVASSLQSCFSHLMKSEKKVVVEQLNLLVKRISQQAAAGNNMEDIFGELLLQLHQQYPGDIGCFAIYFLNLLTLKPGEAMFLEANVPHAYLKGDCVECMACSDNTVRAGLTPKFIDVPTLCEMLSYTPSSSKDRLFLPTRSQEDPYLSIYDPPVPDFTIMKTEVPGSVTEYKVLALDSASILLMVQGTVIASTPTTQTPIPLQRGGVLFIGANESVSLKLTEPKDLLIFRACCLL

Structure (SMILES)	inhibition
CC1CCC(NC(=O)Cn2cc3c(n2)CCCC3)CC1 (configuration not stated)	3.7%
COc1cccc(C2CC(=O)N3CN(c4ccccc4F)CSC3=C2C#N)c1 (configuration not stated)	-11.4%
Cc1cccc(N2C(=O)CC(N3CCOCC3)C2=O)c1 (configuration not stated)	-1.5%
O=C1CNC(=S)N1c1nc(-c2ccccc2)cs1	0.9%
CCCCCNCc1cccn1C	-9.2%
CCCC(=O)Nc1nc2ccc(OC)cc2s1	7.2%
O=[N+]([O-])c1ccccc1S(=O)(=O)N1CCN(Cc2cc3c(cc2O)OCO3)CC1	59.2% (active)
CCOc1cc(N2CCOCC2)c(OCC)cc1NC(C)C(=O)N1CCC(C)CC1 (configuration not stated)	59.1% (active)
Cc1noc(C)c1C(=O)Nc1sc2c(c1C(N)=O)CCC2	0.1%
Cc1nc2ccc(NC(=S)N3CCCC3)cc2nc1C	52.8% (active)
CCCN(CCC)C(=O)CC(c1ccccc1)c1cc(Br)ccc1O (configuration not stated)	17.3%
CCOC(=O)c1c(NC(=O)c2c(C(=O)O)cccc2[N+](=O)[O-])sc(C)c1C	8.7%
COC(=O)c1ccccc1OCCOc1ccccc1C(=O)OC	2.8%
CCN(CC)c1ccc(NC(=O)c2ccccc2)cc1S(=O)(=O)Nc1ccccc1OC	9.4%
COCc1cc(/C=N\NC(=O)COc2ccc(Cl)cc2)ccc1OC	-2%
O=C(c1ccccc1F)N1CCN(c2ccc([N+](=O)[O-])c3cccnc23)CC1	58.4% (active)
Nc1ncc(-n2cncn2)c(-c2ccc(Cl)cc2)n1	9.9%
CCn1ncc([C@@H]2C[C@H]3CN(Cc4ccccc4C)C(=O)[C@]34CCCN24)c1C	25.8%
O=C(COS(=O)c1ccccc1)Nc1cc(Cl)ccc1N1CCOCC1 (configuration not stated)	8.4%
COC(=O)c1cc(COc2ccc3oc(C)c(C(=O)OC(C)C)c3c2)c(C)o1	-0.3%
Cc1nn(-c2ccccc2)c2c1C1(C(=O)N3c4c(cccc41)C(C)CC3(C)C)C(C#N)=C(N)O2 (configuration not stated)	21%
CCc1ccc(NCc2cc3c(C)nn(-c4ccccc4)c3[nH]c2=O)cc1	8.8%
CC[n+]1c(/C=C/N(C)c2ccccc2)oc2ccccc21	36.4%
Cc1nc([N+](=O)[O-])nn1C12CC3CC(CC(Cl)(C3)C1)C2	-2.6%
O=C(COC(=O)Cc1ccccc1[N+](=O)[O-])NC1CCCC1	55.4% (active)

Structure (SMILES)	inhibition
Cc1cccc(NC(=O)CS(=O)(=O)c2cn(C)c3ccccc23)c1	17.7%
CC(C)c1ccc(NC(=O)C(c2ccc3c(c2)OCO3)N2CCCCC2)cc1 (configuration not stated)	10.5%
Cc1ccc(NC(=O)c2cc(S(=O)(=O)N3CCCCC3)ccc2N2CCOCC2)cc1F	9.5%
COc1cc(/C=C(\C#N)c2nc3ccccc3s2)ccc1OCC(=O)Nc1ccccc1	-0.3%
CN1CCN(C(=O)c2cc(-c3ccco3)on2)CC1	-11%
C(=N\Nc1nc(N2CCCCCC2)nc(N2CCCCCC2)n1)/c1ccccc1	23.1%
CC(=O)Nc1ccc2nc(NC(=O)COc3ccc([N+](=O)[O-])cc3)sc2c1	9.4%
O=C(NC1CCCCC1)Oc1cccc2ccccc12	61.4% (active)
NS(=O)(=O)c1ccc(NC(=S)NCc2ccc3c(c2)OCO3)cc1	17.1%
Cc1ccc(S(=O)(=O)N2CCC(C(=O)NCCCN3CCCCCC3)CC2)cc1	-3.9%
Cc1ccn2cc(C(=O)Nc3ccc4c(c3)OCCO4)nc2c1	8.6%
CCOCC(=O)Nc1nnc(COCC)s1	-1.8%
CCOC(=O)C1=C(c2ccccc2)NC(SCC(=O)Nc2cccc(C)c2)=C(C#N)C1c1ccco1 (configuration not stated)	15.6%
O=C(Nc1ccc2oc(-c3ccc(F)cc3)nc2c1)c1ccccc1F	1%
COc1ccccc1CN1CCNC(=O)C1CC(=O)NCc1csc(C)n1 (configuration not stated)	9.7%
Cc1cccn2c(=O)c(C=Nc3ccccc3)c(NCc3ccco3)nc12	-12.9%
CCOC(=O)Cc1csc(SCC(=O)NC2CCCC(C)C2C)n1 (configuration not stated)	-3.7%
Cc1ccc(S(=O)(=O)N2CCCCC2)cc1NC(=O)COC(=O)C1CC2C=CC1C2 (configuration not stated)	11%
CCC(C)C(=O)Nc1ccc(OC)cc1OC (configuration not stated)	5.6%
O=C(CN1C(=O)C2C3C=CC(C3)C2C1=O)NCc1ccco1 (configuration not stated)	57% (active)
CCOC(=O)c1nn(-c2ccc(F)cc2)c(=O)c2c(N)scc12	62.3% (active)
COc1cc(Sc2ccc(C)cc2)c(OC)cc1N	67.2% (active)
FC(F)(F)c1cc(-c2cccs2)nc2nc(N3CCOCC3)sc12	-4.4%
COc1ccc(/C=C(\C#N)C(=O)NCCc2ccccc2)cc1OCc1ccccc1	-4.6%
CCCCCCCCCS(=O)(=O)Nc1cc(C)ccn1	7.7%

Structure (SMILES)	inhibition
COc1ccc(CCn2c(N)c(C(=O)NCc3ccco3)c3nc4ccccc4nc32)cc1OC	51.6% (active)
O=C(c1ccc2c3c(cccc13)CC2)C1CCCN(Cc2cccnc2)C1 (configuration not stated)	11.4%
COc1ccc(C(=O)/C=C/c2cc(OC)c(O)c(OC)c2)c(F)c1	62.9% (active)
COc1ccc(S(=O)(=O)N2CCSC2c2ccc(OC)c(OC)c2)cc1 (configuration not stated)	-17.1%
CCOC(=O)C1=C(N)N2C(=O)C(C)SC2=C(C(=O)OC)C1c1cccc(OC)c1 (configuration not stated)	2.8%
CCOC(=O)N1CCN(Cc2ccccn2)CC1	-7.5%
COc1ccccc1/C=N/Nc1nncc2ccccc12	-1.9%
C#CCNC(=O)C1CCN(c2ccc(S(=O)(=O)N3CCOCC3)cc2Cl)CC1	-1.4%
CC1=C(C(=O)Nc2ccccc2)C(c2cccs2)NC(=O)N1 (configuration not stated)	-0.7%
Oc1c(CN2CCCCC2)cc(COCc2ccccc2)c2cccnc12	23.4%
O=C(NC12CC3CC(CC(C3)C1)C2)c1cc2nc(-c3ccco3)cc(C(F)(F)F)n2n1	7.3%
O=C(CNc1cccc2ccccc12)N/N=C/c1ccc([N+](=O)[O-])cc1	18.1%
CCN(CC)c1ccc(/C=N/N=C(c2ccccc2)c2ccccc2)c(O)c1	4.8%
N#CC1=C(N)C2=C(N3CCCCC3)CCCC2C1(C#N)C#N (configuration not stated)	11.7%
CCOC(=O)C1CCCN(C(=O)c2ccc(C)cc2O)C1 (configuration not stated)	1.2%
O=[N+]([O-])c1ccc2nc(NCCCO)nc(-c3ccccc3)c2c1	-39.7%
O=C(CCS(=O)(=O)Cc1ccc(Cl)cc1)NCCCN1CCOCC1	4.1%
CC(C)(C)c1cc(N)n(-c2ccc(C(=O)O)cc2)n1	52.8% (active)
Oc1ccc(CN2CCN(c3ccccc3)CC2)c2cccnc12	50.5% (active)
COC1(NC(=O)c2ccccc2)C(C)=CC(=O)C=C1C	6.7%
O=[N+]([O-])c1ccccc1-c1ccc(/C=N/n2cnnc2)o1	51.1% (active)
COc1cc(Br)c(S(=O)(=O)Nc2c(C)n(C)n(-c3ccccc3)c2=O)cc1OC	-1.6%
CCOCCCN1CN(Cc2ccccc2)CNC1=S	-6.2%
O=c1[nH]c2cc3c(cc2cc1CN(CC1CCCO1)S(=O)(=O)c1ccccc1)OCCO3 (configuration not stated)	4.9%
COC(=O)C1=C(C)N(Cc2ccc(C)cc2)C(=O)/C1=C\c1ccc(O)c(OC)c1	58.7% (active)

Structure (SMILES)	inhibition
Cc1ccc(-c2nc(C3CCCN(S(=O)(=O)c4ccc(C)cc4)C3)no2)cc1 (configuration not stated)	5.6%
O=C(Nc1ncc(Cc2cccc(Cl)c2Cl)s1)c1ccc([N+](=O)[O-])cc1	-1%
NC(=O)c1c(NC(=O)c2cc3ccccc3o2)sc2c1CCC2	2.2%
NS(=O)(=O)c1ccc(C(=O)O)cc1	-8%
COC(=O)c1c(N)n(-c2ccc(N3CCOCC3)cc2)c2nc3ccccc3nc12	20%
Cc1nn(-c2ccccc2)c(C)c1C(=O)OCC(=O)c1c(N)n(CC(C)C)c(=O)n(C)c1=O	4.3%
Cc1cc(C)nc(NS(=O)(=O)c2ccc(NC(=O)C3COc4ccccc4O3)cc2)n1 (configuration not stated)	54.1% (active)
CCN(CC)CCCNC(=O)c1cn(CC)c2ccc(S(=O)(=O)N3CCc4ccccc4C3)cc2c1=O	0%
COC(=O)c1c(NC(=O)c2ccco2)sc(C(=O)N(C)C)c1C	1.2%
O=C(Oc1c(Cl)cc(Cl)c2cccnc12)N1CCOCC1	1.1%
CCn1ncc(NC(=S)NCCc2ccccc2)c1C(N)=O	5.4%
COc1ccc(N=Cc2cccc(C)c2O)cc1Cl	7.9%
CCOc1ccc(N=C(C)c2ccccc2O)cc1	55.9% (active)
O=C(Nc1nn[nH]n1)c1cccc([N+](=O)[O-])c1	1.8%
Oc1ccc2ccccc2c1CN1CCN(c2ccccc2)CC1	-35.5%
COc1cc(CN2CCC(C(=O)NC3CCCC3)CC2)ccc1O	3.5%
Cc1cccc(OCC(=O)N/N=C\c2cn(C)c3ccccc23)c1	-0.8%
COc1ccc(CNC(=S)Nc2ccc(OC)cc2)cc1	7.4%
CSc1cccc(NC(=S)N(CCCN2CCCC(C)C2)Cc2cccs2)c1 (configuration not stated)	4.6%
O=C1CC(N2CCN(c3ccc(O)cc3)CC2)C(=O)N1c1ccc2c(c1)OCO2 (configuration not stated)	60.4% (active)
COCCNC(=S)Nc1ccc2nc(N3CCCC3)cc(C)c2c1	12.4%
COC(=O)c1oc2ccc(OC)cc2c1N	-2.9%
